Drawing on PubChem BioAssay, this text covers composite z-score, z-score and composite Z-score for five compounds.

Calls of active or inactive are those of the source.

Test [1] has as its system Human papillomavirus type 1a protein E7 (residues 44-93). The experiment in a line: HPV1a E7 fragment binders on microarrays, primary screen, biochemical, small-molecule microarray, residues 44-93, 635 nm fluorescence (AID 1108).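 Note: E7 fragment applied at 1 µg/mL in TBST for 1 h at 4 C; score combines spot fluorescence with its signal to noise ratio.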 The following applies: small-molecule microarray binding, fluorescence 635 nm; higher = more signal.
A short description of test [2]: modulators of HCV replicon luciferase signal, primary screen, HCV replication inhibitor project, Huh7 cells, luciferase reporter (AID 1109).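 Note: huh7 hepatoma cells harbouring a luciferase neomycin HCV replicon reporter; luciferase luminescence as measure of HCV replicon replication; test concentration not given here.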 The following applies: 48 h, higher = more signal. (A replicon is a self-replicating genome or part of one, used to study replication in cells.)
The target in test [3] is Left-right determination factor 2 (Homo sapiens) (UniProt O00292). The experiment in a line: LEFTY2 binders on small-molecule microarrays, primary screen, biochemical, small-molecule microarray, 635 nm fluorescence scan (AID 1110). The conditions noted are these: LEFTY2 binding, higher = more signal.
Test [4] deals with Calmodulin-1 (Homo sapiens) (UniProt P0DP23). The test can be described thus: CALM1 binders on microarrays, EGTA buffer, profiling panel, biochemical, small-molecule microarray, Cy5-labelled CALM1 (AID 1111).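 Note: labelled calmodulin applied in Tris saline Tween buffer holding calcium plus EGTA and DTT.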 The conditions noted are these: Cy5-CALM1 binding fluorescence, higher = more signal.
The target is the same in test [5]. The experiment in a line: calcium-bound CALM1 binders on microarrays, profiling panel, artefact control for SMM control-protein annotation, biochemical, small-molecule microarray, Cy5-labelled CALM1, plus calcium (AID 1112).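 Note: score merges spot fluorescence with signal to noise from triplicate slides.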 The following applies: Cy5-CALM1 binding fluorescence, higher = more signal.
Test [6] in a line: small-molecule microarray binders of probe aWnt5a, primary screen, biochemical, biotinylated probe, 635/667 nm fluorescence (AID 1113).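 Note: score merges 667 nm fluorescence intensity with signal-to-noise per printed feature.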 The following applies: higher = more signal.
The nature of test [7]: small-molecule microarray binders of probe aShh, primary screen, biochemical, biotinylated probe, 635/667 nm fluorescence (AID 1114).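 Note: probe is biotin-labelled aShh protein from a stem cell growth factor screen; measures binding of labelled protein to compounds printed on the slide; score merges feature fluorescence at 667 nm with signal-to-noise.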 The conditions noted are these: higher = more signal.
Test [8] is described as follows: small-molecule microarray binders of probe aNog, primary screen, biochemical, biotinylated probe, 635/667 nm fluorescence (AID 1115).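 Note: probe is biotinylated aNog protein used at 0.15 µg/mL for 1 h at 4 C; z-score combines 667 nm fluorescence of each spot with its signal to noise.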 The conditions noted are these: higher = more signal.
The target in test [9] is Torsin-1A-interacting protein 1 (Homo sapiens) (UniProt Q5JTV8). The experiment in a line: LAP1 binders from COS7 cell lysate, primary screen, small-molecule microarray, 635/667 nm fluorescence (AID 1116). The following applies: COS7-hLAP1 lysate binding, 635 nm fluorescence, higher = more signal.
Test [10] has as its target Alpha-bungarotoxin (Bungarus multicinctus) (UniProt P60615). The test can be described thus: alpha-bungarotoxin binders on microarray, profiling panel, artefact control for SMM control protein annotation, biochemical, small-molecule microarray, Alexa647 label, 635/667 nm fluorescence (AID 1117). The following applies: alpha-BTX-A647 binding fluorescence, higher = more signal.

The next test deals with Albumin (Bos taurus) (UniProt P02769). The test can be described thus: bovine serum albumin binders on microarray, profiling panel, artefact control for SMM control protein annotation, biochemical, small-molecule microarray, Alexa647 label, 635/667 nm fluorescence (AID 1118).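 Note: score merges 667 nm emission intensity and signal-to-noise per printed compound spot.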 The following applies: BSA-A647 binding, fluorescence 635 nm, higher = more signal.
Test [11] can be described thus: small-molecule microarray binders of probe aXIP, primary screen, biochemical, NeuroSMM set, 635/667 nm fluorescence (AID 1119).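 Note: probe is the protein aXip251-270 applied at 1 µg/mL to compound-printed slides; binding of probe to printed compounds measured as 667 nm fluorescence plus signal to noise.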 The conditions noted are these: higher = more signal, called active from +8 up or from −8 down.
Test [12] can be described thus: small-molecule binders of probe aNOTCH3, primary screen, biochemical, small-molecule microarray, 635/667 nm fluorescence (AID 1120).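 Note: probe is a biotin-tagged antibody raised against NOTCH3 rather than NOTCH3 protein; score merges spot fluorescence near 667 nm with spot signal to noise.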 The following applies: higher = more signal.
The nature of test [13]: small-molecule binders of probe aNOTCH2, primary screen, biochemical, small-molecule microarray, 635/667 nm fluorescence (AID 1121).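 Note: score merges feature fluorescence read at 667 nm with its signal to noise.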 The following applies: higher = more signal.
In test [14] the target is Carbonic anhydrase 2 (Homo sapiens) (UniProt P00918). The experiment in a line: CAII small-molecule binders, profiling panel, biochemical, small-molecule microarray, Alexa647-labelled CAII (AID 1122). The following applies: CAII-A647 binding fluorescence, higher = more signal.
Test [15] in a line: COS7 lysate on small-molecule microarray, probe aHis, 635 nm (AID 1123).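 Note: z-score combines 667nm fluorescence intensity with signal-to-noise per printed compound spot.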 The conditions noted are these: COS7 cell lysate, fluorescence, higher = more signal.
Test [16] is described as follows: compound binding in COS7 lysate, probe aLAP1, primary screen, cell lysate, small-molecule microarray (AID 1124).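 Note: lysate comes from COS7 cells expressing LAP1 and is applied at 0.3 µg/mL; score merges spot fluorescence near 667 nm with signal-to-noise over triplicate slides.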 The following applies: probe aLAP1, fluorescence, higher = more signal.
Another test has as its system Sam68 (KHDRBS1). The experiment in a line: Sam68 small-molecule binders, primary screen, biochemical, small-molecule microarray, 635 nm fluorescence (AID 1125).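 Note: score merges 667 nm channel intensity with signal to noise over triplicate slides.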 The following applies: small-molecule microarray binding, higher = more signal.
In test [17] the test system is Chordin-like protein 2 (CHRDL2). The experiment in a line: CHRDL2 small-molecule binders, primary screen, biochemical, small-molecule microarray, 635 nm fluorescence (AID 1126).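 Note: printed compound slides probed with Chrdl2 protein at 4 µg/mL for 1 h at 4 C; score merges 667 nm emission intensity with signal to noise over three replicate slides.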 The conditions noted are these: small-molecule microarray binding, fluorescence 635 nm; higher = more signal.
The target in test [18] is Concanavalin-A (Canavalia ensiformis) (UniProt P02866). The experiment in a line: ConA small-molecule binders, primary screen, artefact control for SMM control protein annotation, biochemical, small-molecule microarray, Alexa647 label, 635 nm (AID 1127).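 Note: z combines 667 nm emission intensity with signal-to-noise across three replicate slides.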 The conditions noted are these: ConA-A647 binding fluorescence, higher = more signal.
Sequence of Concanavalin-A (Canavalia ensiformis) (P02866 whole entry, looked up): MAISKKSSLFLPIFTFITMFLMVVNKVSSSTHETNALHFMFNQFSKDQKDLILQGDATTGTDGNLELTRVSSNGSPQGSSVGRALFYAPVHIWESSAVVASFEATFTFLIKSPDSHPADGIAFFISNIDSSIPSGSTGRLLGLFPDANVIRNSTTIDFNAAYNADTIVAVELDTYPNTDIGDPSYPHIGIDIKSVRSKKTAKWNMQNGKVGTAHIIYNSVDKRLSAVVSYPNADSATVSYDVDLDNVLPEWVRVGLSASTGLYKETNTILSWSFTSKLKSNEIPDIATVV

Sequence of Alpha-bungarotoxin (Bungarus multicinctus) (P60615 whole entry, looked up): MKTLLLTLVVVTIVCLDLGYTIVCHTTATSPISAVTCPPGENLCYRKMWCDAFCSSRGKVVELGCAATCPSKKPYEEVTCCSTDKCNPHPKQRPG
Sequence of Left-right determination factor 2 (Homo sapiens) (O00292 whole entry, looked up): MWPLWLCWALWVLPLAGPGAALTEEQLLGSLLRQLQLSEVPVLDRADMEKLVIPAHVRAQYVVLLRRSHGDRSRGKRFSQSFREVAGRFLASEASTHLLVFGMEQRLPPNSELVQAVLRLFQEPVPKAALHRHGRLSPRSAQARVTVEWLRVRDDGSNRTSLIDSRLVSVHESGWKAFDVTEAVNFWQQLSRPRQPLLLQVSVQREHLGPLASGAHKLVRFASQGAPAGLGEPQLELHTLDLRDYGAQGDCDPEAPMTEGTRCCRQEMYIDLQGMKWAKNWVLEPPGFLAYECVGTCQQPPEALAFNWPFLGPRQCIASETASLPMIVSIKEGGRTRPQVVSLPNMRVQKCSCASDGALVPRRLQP
Sequence of Albumin (Bos taurus) (P02769 whole entry, looked up): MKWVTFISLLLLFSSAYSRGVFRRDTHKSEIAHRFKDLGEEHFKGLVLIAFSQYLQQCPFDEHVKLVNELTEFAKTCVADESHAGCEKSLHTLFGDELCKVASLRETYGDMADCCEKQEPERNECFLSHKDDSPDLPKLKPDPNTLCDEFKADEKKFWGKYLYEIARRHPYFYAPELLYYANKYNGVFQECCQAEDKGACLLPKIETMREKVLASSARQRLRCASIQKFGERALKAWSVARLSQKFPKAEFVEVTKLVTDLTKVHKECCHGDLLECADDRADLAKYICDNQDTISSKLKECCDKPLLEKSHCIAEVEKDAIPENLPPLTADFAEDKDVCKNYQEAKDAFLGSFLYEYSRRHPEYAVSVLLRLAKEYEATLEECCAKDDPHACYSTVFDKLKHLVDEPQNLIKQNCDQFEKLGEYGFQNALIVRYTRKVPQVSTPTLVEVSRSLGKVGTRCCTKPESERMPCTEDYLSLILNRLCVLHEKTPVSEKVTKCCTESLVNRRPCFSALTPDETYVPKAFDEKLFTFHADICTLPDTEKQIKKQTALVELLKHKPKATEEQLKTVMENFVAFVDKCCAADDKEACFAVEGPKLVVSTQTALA
Sequence of Torsin-1A-interacting protein 1 (Homo sapiens) (Q5JTV8 whole entry, looked up): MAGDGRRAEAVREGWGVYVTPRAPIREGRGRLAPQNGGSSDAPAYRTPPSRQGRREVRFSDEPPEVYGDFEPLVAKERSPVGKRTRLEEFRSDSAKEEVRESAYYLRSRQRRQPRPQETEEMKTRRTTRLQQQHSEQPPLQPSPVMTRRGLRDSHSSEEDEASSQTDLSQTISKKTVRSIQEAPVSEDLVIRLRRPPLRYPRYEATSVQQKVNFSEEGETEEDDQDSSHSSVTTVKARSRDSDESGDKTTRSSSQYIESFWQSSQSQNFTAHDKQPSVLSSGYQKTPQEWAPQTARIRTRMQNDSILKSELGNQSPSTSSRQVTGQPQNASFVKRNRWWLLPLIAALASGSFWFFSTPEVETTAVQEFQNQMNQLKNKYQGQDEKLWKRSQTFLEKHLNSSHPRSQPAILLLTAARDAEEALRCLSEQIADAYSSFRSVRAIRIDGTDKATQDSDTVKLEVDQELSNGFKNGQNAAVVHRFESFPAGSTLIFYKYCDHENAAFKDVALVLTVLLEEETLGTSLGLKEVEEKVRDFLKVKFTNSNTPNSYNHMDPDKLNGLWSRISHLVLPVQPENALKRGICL

On to `CCOC(=O)C[C@H]1[C@H](OC(=O)Cc2ccc3c(c2)OCO3)[C@@H](NC(=O)c2ccccc2)c2cc(OCCCO)ccc2N1C(=O)c1ccc2ccccc2n1`, for which the composite z-score is 0.594 in test [1]; 0.11 in [3]; 0.481 in [4]; -0.455 in [5]; -0.152 in test [6]; 0.172 in [7]. For the same compound, the composite z-score is -0.0675 in [8]; 0.761 in test [9]; -0.055 in test [10]; 0.645 with Albumin (Bos taurus); -0.226 in test [12]; -0.147 in [13]. In addition, the composite z-score in test [14] was 0.08; in test [15], 0.526; in [16], -0.145; in the test with Sam68 (KHDRBS1), 0.679; in [17], 0.127; in test [18], 1.1. This compound also showed a z-score in test [2] of 0.173. Also, the composite Z-score in test [11] is 0.375 (inactive).
In the case of `C=CCC(OC(C)=O)[C@@H]1[C@@H](N(Cc2cccc3ccccc23)C(=O)Cc2ccc(F)cc2)c2cc(OCCCO)ccc2N1C(=O)Cc1ccc(OC)cc1` (stereo not given in full), the composite z-score in test [1] was 0.0243; in [3], 0.584; in [4] it was 0.965; in test [5] it was -0.652; in test [6], -0.197; in [7], -0.0557. The composite z-score in [8] was -0.122; in test [9], -0.0854; in test [10] it was -0.0482; in the test with Albumin (Bos taurus), 0.006; in test [12] it was -0.0454; in test [13] it was -0.119. The composite z-score in test [14] was 0.191; in test [15] it was -0.0343; in test [16] it was -0.238; with Sam68 (KHDRBS1) it was 0.191; in test [17], 0.0157; in test [18], 1.03. This compound showed a z-score in test [2] of -0.81. Also, in [11], the composite Z-score is -0.328 (inactive).
Regarding `CCOC(=O)C[C@H]1[C@H](OC(=O)c2cc3ccccc3oc2=O)[C@@H](NC(=O)c2ccc3ccccc3n2)c2cc(OCCCO)ccc2N1C(=O)c1ccc2ccccc2n1`, the composite z-score was 0.412 in test [1]; 1.09 in test [3]; -0.145 in test [4]; -0.36 in test [5]; 0.172 in test [6]; 0.01 in test [7]. Moreover, the composite z-score in test [8] is -0.158; in test [9], 0.816; in [10], 0.214; with Albumin (Bos taurus), -0.407; in test [12], 0.255; in test [13], -0.0294. For the same compound, the composite z-score in test [14] was 0.312; in [15], 0.32; in [16] it was 0.129; in the test with Sam68 (KHDRBS1), 0.539; in test [17], 0.572; in test [18], 0.862. Also, in test [2], the z-score is -2.04. In addition, in test [11], the composite Z-score was 0.581 (inactive).
`CN(C)C(=O)[C@@]1(CCS(=O)(=O)c2ccccc2)N=C(c2ccc(OCCCO)cc2)O[C@H]1c1ccccc1CN=[N+]=[N-]`: the composite z-score in test [1] was 1.42; in test [3] it was 0.446; in test [4], 1.42; in [5], -0.335; in test [6], 0.063; in test [7], 0.108. For the same compound, the composite z-score in test [8] is -0.274; in test [9] it was 1.09; in test [10], 1.06; with Albumin (Bos taurus), 0.9; in [12], 0.167; in test [13], -0.0478. Further, the composite z-score in [14] was 0.553; in [15] it was 2.45; in test [16], 0.527; with Sam68 (KHDRBS1), 1.3; in test [17] it was 0.205; in [18], 1.08. This compound returned a z-score in test [2] of -1.28. In addition, the composite Z-score in [11] was 0.24 (inactive).
As for `CCCC=C(CCC)[C@@H](NC(=O)Cc1ccccc1)c1ccc(C(=O)OC)cc1`, the composite z-score in [1] was 1.08; in test [3], 0.0461; in [4] it was 1.22; in test [5], 0.499; in test [6], 0.748; in test [7], 2.15. For the same compound, the composite z-score in test [8] was 1.79; in test [9], -0.481; in test [10], 1.66; in the test with Albumin (Bos taurus), 0.506; in test [12], 0.934; in [13], 0.0754. The composite z-score in [14] worked out at 0.405; in test [15], 1.69; in [16], 0.615; with Sam68 (KHDRBS1), 0.844; in test [17], 0.549; in test [18] it was 0.31. In [2], the z-score was -1.11. For the same compound, the composite Z-score in [11] is 0.0119 (inactive).
